Results reported in PubChem BioAssay (NCATS).
Inconclusive results are not listed. The source made the active and inactive calls. Unless noted, calls follow the shape of the dose curve; as a rule, active = well fitted curve in the direction sought with a large enough effect; inconclusive = small, poorly fitted or top-dose-only effect, or another doubt; inactive = no such curve, though single readings can be large; an effect the other way counts as inactive or inconclusive.

Experiments:
[1] = biological target: Lysosomal acid glucosylceramidase (Homo sapiens) (UniProt P04062); assay: Glucocerebrosidase-p2 (AID 348; in the data active = potency below about 10 µM; also: potency is read from the fitted curve at half-maximal effect); conditions: purified GBA, blue fluorogenic substrate, 40 min
Method in brief: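 Normal human glucocerebrosidase (0.2 nM) with blue fluorogenic substrate (80 uM final) in citrate/phosphate pH 5.9 with 10mM sodium taurocholate, 0.01% tween-20; 40 min RT, NaOH/glycine stop; fluorescence Ex 365/Em 440; AC50 from a titration from 0.6 nM upwards.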

[2] = biological target: Cytochrome P450 1A2 (Homo sapiens) (UniProt P05177); assay: p450-cyp1a2 (AID 410; calls by dose curve; also: potency is read from the fitted curve at half-maximal effect); conditions: recombinant CYP1A2, luciferin-ME demethylation, luminescence; series mostly up to 57 µM
Method in brief: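 Read-out is luminescence from luciferin produced by CYP1A2 demethylation of Luciferin-ME (100uM, at Km). Detection reagent stopped the 60 min NADPH-dependent reaction; signals were normalized to 57 uM furafylline.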

[3] = NFAT Signaling Pathway (AID 444; active = well fitted curve in either direction with a large enough effect, not every such curve was filed as active;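 also: carbachol stimulus at about its EC50 of 1 µM final; % is scaled to controls: 0 for no effect and ±100 for the full control effect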); conditions: Jurkat NFAT-bla M1, carbachol, beta-lactamase ratio, 5 h; at 7.69 µM (top of the series) unless noted
Method in brief: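 Jurkat cells carrying an NFAT-driven β-lactamase reporter and co-transfected muscarinic M1 receptor were treated with compound plus carbachol (1 uM final, an EC50 level) for 5 h at 37 °C. CCF4 loading followed for 1 h at RT; 460/530 nm ratio gave %activity.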

[4] = Stat Signaling Pathway (AID 446; active = well fitted curve in either direction with a large enough effect, not every such curve was filed as active;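 also: ME-180 cervical cancer cells given 40 pM IL-6 alongside compound; SIE-controlled beta-lactamase reporter measured as 460/530 nm FRET emission ratio; % is scaled to controls: 0 for no effect and ±100 for the full control effect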); conditions: ME-180 SIE beta-lactamase reporter, IL-6 stimulated, 5 h; series mostly up to 7.69 µM
Method in brief: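 Compound effects on IL-6-induced STAT reporter activity were measured in ME-180 cells. After overnight culture, cells were co-treated with 40 pM IL-6 for 5 hrs before beta-lactamase substrate loading at room temperature.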

[5] = biological target: Glucocorticoid receptor (Homo sapiens) (UniProt P04150); assay: GR-GFP Redistribution (AID 450;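 active = compounds whose dose series gives a full or clear partial fitted curve of increased nuclear translocation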; also: potency is read from the fitted curve at half-maximal effect); conditions: U2OS GR-GFP nuclear translocation, laser cytometry, 2 h
[6] = biological target: Glucocorticoid receptor (Homo sapiens) (UniProt P04150); assay: GR-EFC Redistribution (AID 451; calls by dose curve; also: potency is read from the fitted curve at half-maximal effect); conditions: CHO-K1 GR-EFC translocation, beta-gal luminescence, 2 h
Method in brief: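 CHO-K1 cells stably expressing nuclear-localized β-gal enzyme acceptor and GR fused C-terminally to the enzyme donor fragment; ligand-driven nuclear translocation restores β-gal by complementation. Compounds titrated up to 46 uM final, 2 h at 37 °C; luminescence read.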

[7] = biological target: Mitogen-activated protein kinase 10 (Mus musculus) (UniProt Q61831); assay: JNK3 AlphaScreen Assay (AID 530; active = well fitted curve in either direction with a large enough effect, not every such curve was filed as active;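 also: kinase came from lysate of stimulated human HepG2 cells; signal reports phosphorylation of biotinylated GST-cJun 1-79 at Ser73 with 10 µM ATP; % is scaled to controls: 0 for no effect and ±100 for the full control effect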); conditions: JNK3 lysate, c-Jun phosphorylation; series mostly up to 57.1 µM
Method in brief: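 Biotinylated GST-cJun(1-79) served as substrate for JNK3 in HepG2 lysates stimulated with IL-1beta and TNF-alpha. ATP was 10 uM final, pH 7.6. Ser73 phosphorylation was quantified by AlphaScreen (680 nm excitation).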

[8] = biological target: Dual specificity protein kinase CLK4 (Homo sapiens) (UniProt Q9HAZ1); assay: qHTS Assay for Inhibitors of CDC-like Kinase 4 (Kinase-Glo Assay) (AID 1770); conditions: recombinant Clk4, Kinase-Glo ATP depletion luminescence; series mostly up to 66.7 µM; also: nearly all actives have a fitted effect of over 65% in size; also: potency is read from the fitted curve at half-maximal effect
Method in brief: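 Inhibition was judged from remaining ATP, measured by Ultra-Glo luciferase bioluminescence after Clk4 (25 nM) had acted on RS peptide at 1 uM ATP for 4.5 hours, room temperature.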

[9] = biological target: Dual specificity protein kinase CLK4 (Homo sapiens) (UniProt Q9HAZ1); assay: qHTS Assay for Inhibitors of CDC-like Kinase 4 (ADP-Glo Assay) (AID 1771); conditions: recombinant CLK4, ADP-Glo luminescence; series mostly up to 80 µM; also: nearly all actives have a fitted effect of over 70% in size; also: potency is read from the fitted curve at half-maximal effect
Method in brief: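 In this ADP-Glo format, 1 uM ATP and 100 uM RS peptide served as substrates for 25 nM Clk4 in Mg2+/EGTA/DTT/Triton buffer; reactions ran 1 hr at room temperature before luminescent ADP quantification.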

[10] = biological target: Dual specificity protein kinase CLK4 (Homo sapiens) (UniProt Q9HAZ1); assay: qHTS Assay for Inhibitors of CDC-like Kinase 4 (ADP-FP Assay) (AID 1795); conditions: Transcreener ADP fluorescence polarization; series mostly up to 50 µM; also: nearly all actives have a fitted effect of over 60% in size; also: potency is read from the fitted curve at half-maximal effect
Method in brief: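 Inhibition of ADP formation by 6.25 nM Clk4 is measured using 1 uM ATP and 100 uM RS repeat peptide over one hour. Produced ADP displaces a fluorescent tracer from antibody, lowering polarization.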

[11] = biological target: Ubiquitin carboxyl-terminal hydrolase 1 (Homo sapiens) (UniProt O94782); assay: Inhibitors of USP1/UAF1: Pilot qHTS (AID 504865); conditions: purified USP1/UAF1, Ub-rhodamine cleavage fluorescence; series mostly up to 54.9 µM;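 also: rhodamine fluorescence freed from ubiquitin-rhodamine substrate followed over time; top concentration of the series differs between compounds; % is scaled to controls: 0 for no effect and ±100 for the full control effect; nearly all actives have a fitted effect of over 35% in size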
Method in brief: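 Kinetic fluorescence assay: 1nM USP1/UAF1, 15 min compound preincubation, then 150nM Ub-Rho; 480/540 nm.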

[12] = AP1 Signaling Pathway (AID 357; active = well fitted curve in either direction with a large enough effect, not every such curve was filed as active;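 also: ME-180 reporter cells stimulated with EGF at its EC50 level; % is scaled to controls: 0 for no effect and ±100 for the full control effect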); conditions: ME-180 AP-1-bla reporter, EGF-induced, beta-lactamase ratio, 5 h; at 7.69 µM (top of the series) unless noted
Method in brief: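 AP-1-bla ME-180 cells, Opti-MEM + 0.5% dialyzed FBS, plated overnight 37 °C. Cpd titration + EC50 EGF, 5 h 37 °C. CCF4 2.5 h RT; ex 405, em 460/530 ratio → %activity, AC50.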

[13] = biological target: 3',5'-cyclic-AMP phosphodiesterase 4B (Homo sapiens) (UniProt Q07343); assay: qHTS Assay for Inhibitors of PDE-IV (AID 607; active = well fitted activation curve with a large enough effect in the main read-out, with a control signal flat, not every such curve was filed as active; also: % of control where 0% means no effect); conditions: HEK293 ACTOne CNG channel cells, membrane potential fluorescence; series mostly up to 22.9 µM
Method in brief: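 ACTOne HEK293 cells carry a modified cAMP-gated CNG channel and express endogenous PDE4; plated 1000 cells/well, compounds up to 22.9 uM final. Membrane-potential dye fluorescence (ex 535/em 590) was read; parental cells received 10 uM forskolin + 100 uM RO 20-1724.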

[14] = biological target: Cytochrome P450 2C9 (Homo sapiens) (UniProt P11712); assay: qHTS Assay for Inhibitors and Substrates of Cytochrome P450 2C9 (AID 883); conditions: recombinant CYP2C9, luciferin-H luminescence, 60 min; series mostly up to 57.1 µM; also: potency is read from the fitted curve at half-maximal effect; nearly all actives have a fitted effect of over 60% in size
Method in brief: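 Human CYP2C9 (10nM) hydroxylated Luciferin-H (100uM, at its KM) to luciferin in 25mM KPO4. Compound was preincubated 10 min at 37C, then NADPH regeneration started a 60 min reaction at 37C. Luminescence was read after detection reagent, normalized to 57uM sulphaphenazole.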

[15] = biological target: Cytochrome P450 3A4 (Homo sapiens) (UniProt P08684); assay: qHTS Assay for Inhibitors and Substrates of Cytochrome P450 3A4 (AID 884); conditions: recombinant CYP3A4, Luciferin-PPXE luminescence; series mostly up to 57.1 µM; also: potency is read from the fitted curve at half-maximal effect; nearly all actives have a fitted effect of over 50% in size
Method in brief: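 Luminescent readout of luciferin produced by CYP3A4 (20 nM) dealkylation of Luciferin-PPXE, 25 uM (its KM). NADPH-driven reaction ran 60 min at RT after 10 min compound preincubation; data scaled to 57 uM ketoconazole as 100% inhibition.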

[16] = biological target: Cytochrome P450 3A4 (Homo sapiens) (UniProt P08684); assay: qHTS Assay for Activators of Cytochrome P450 3A4 (AID 885); conditions: recombinant CYP3A4, Luciferin-PPXE luminescence, 60 min; series mostly up to 57.1 µM; also: nearly all actives have a fitted effect of over 65% in size
Method in brief: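 CYP3A4 activity: Luciferin-PPXE O-dealkylation, 25uM substrate, 200mM KPO4, RT throughout. Read-out is luciferase luminescence; higher values reflect activation.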

[17] = biological target: Cytochrome P450 2C19 (Homo sapiens) (UniProt P33261); assay: qHTS Assay for Inhibitors and Substrates of Cytochrome P450 2C19 (AID 899); conditions: recombinant CYP2C19, luciferin-H EGE luminescence; series mostly up to 57.1 µM; also: potency is read from the fitted curve at half-maximal effect; nearly all actives have a fitted effect of over 60% in size
Method in brief: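 Human CYP2C19 (5nM) with Luciferin-H EGE at 10uM (its KM) in 50mM KPO4 was preincubated with compound for 10 min at 37C. NADPH regeneration started a 60 min 37C reaction. Luciferin was read by luminescence, normalized to 57uM ketoconazole.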

[18] = qHTS Assay for Identification of Small Molecule Agonists for Hypoxia Response Element Signaling Pathway (AID 914; active = well fitted activation curve with a large enough effect in the signal ratio, with a control signal flat, not every such curve was filed as active; the % refers to the signal ratio; also: % of control where 0% means no effect); conditions: ME-180 (cervical carcinoma) HRE-bla reporter, beta-lactamase ratio, CoCl2, 17 h; activation: hits give high values
Method in brief: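 AC50 values come from titration-series %Activity, taken as the 460/530nm ratio of CCF4 fluorescence (excitation 405nm). CellSensor HRE-bla ME-180 cells were treated 17 hours at 37 C with compound plus an EC50 level of CoCl2.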

[19] = biological target: Cytochrome P450 2D6 (Homo sapiens) (UniProt P10635); assay: qHTS Assay for Inhibitors and Substrates of Cytochrome P450 2D6 (AID 891); conditions: recombinant CYP2D6, luciferin-ME EGE luminescence; series mostly up to 57.1 µM; also: potency is read from the fitted curve at half-maximal effect; nearly all actives have a fitted effect of over 60% in size
Method in brief: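 Luminescent read-out of luciferin formed by 5 nM human CYP2D6 demethylating 30 uM Luciferin-ME EGE (Km level) over 60 min at room temperature after NADPH regeneration addition. Data normalized to full inhibition by 1.43 uM quinidine.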

Ubiquitin carboxyl-terminal hydrolase 1 (Homo sapiens), sequence (O94782 whole entry, looked up): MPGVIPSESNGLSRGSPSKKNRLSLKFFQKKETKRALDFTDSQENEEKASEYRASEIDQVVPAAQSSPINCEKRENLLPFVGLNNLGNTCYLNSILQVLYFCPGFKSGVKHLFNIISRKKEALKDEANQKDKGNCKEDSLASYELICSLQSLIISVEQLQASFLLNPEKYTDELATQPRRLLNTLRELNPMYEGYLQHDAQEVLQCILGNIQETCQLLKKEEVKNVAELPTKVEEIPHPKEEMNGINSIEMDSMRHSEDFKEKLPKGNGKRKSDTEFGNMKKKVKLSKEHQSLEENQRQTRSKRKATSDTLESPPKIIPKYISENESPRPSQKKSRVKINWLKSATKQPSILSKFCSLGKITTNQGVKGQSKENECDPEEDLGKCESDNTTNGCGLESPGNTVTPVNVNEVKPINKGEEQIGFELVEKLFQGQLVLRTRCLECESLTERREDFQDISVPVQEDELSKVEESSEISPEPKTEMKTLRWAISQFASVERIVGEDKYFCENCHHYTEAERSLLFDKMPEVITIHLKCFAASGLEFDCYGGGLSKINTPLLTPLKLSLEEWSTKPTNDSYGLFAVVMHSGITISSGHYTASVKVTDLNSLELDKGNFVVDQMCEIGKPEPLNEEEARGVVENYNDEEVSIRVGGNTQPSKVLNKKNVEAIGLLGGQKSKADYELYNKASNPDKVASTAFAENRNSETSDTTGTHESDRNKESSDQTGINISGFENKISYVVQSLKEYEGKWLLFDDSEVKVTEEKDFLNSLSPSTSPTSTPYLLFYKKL
Glucocorticoid receptor (Homo sapiens), sequence (P04150 whole entry, looked up, the tested form may be a part): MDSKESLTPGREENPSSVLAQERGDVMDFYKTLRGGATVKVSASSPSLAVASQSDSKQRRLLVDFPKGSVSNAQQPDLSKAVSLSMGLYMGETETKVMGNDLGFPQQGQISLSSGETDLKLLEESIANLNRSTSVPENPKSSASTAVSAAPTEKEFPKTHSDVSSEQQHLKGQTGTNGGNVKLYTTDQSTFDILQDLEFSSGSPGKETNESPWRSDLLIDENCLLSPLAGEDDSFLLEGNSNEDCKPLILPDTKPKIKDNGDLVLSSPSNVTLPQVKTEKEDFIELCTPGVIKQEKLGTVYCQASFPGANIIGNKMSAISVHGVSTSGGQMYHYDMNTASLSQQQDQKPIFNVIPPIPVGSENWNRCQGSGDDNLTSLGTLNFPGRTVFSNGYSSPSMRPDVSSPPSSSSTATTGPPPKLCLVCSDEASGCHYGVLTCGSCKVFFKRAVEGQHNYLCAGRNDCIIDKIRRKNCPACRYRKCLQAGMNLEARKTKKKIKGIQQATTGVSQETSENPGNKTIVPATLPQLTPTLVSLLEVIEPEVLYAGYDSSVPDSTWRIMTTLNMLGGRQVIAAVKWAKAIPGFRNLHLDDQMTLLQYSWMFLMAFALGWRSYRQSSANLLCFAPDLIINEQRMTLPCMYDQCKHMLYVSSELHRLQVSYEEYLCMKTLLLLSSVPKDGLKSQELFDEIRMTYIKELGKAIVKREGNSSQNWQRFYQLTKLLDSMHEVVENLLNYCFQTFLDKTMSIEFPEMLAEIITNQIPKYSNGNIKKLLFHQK
Dual specificity protein kinase CLK4 (Homo sapiens), sequence (Q9HAZ1 whole entry, looked up): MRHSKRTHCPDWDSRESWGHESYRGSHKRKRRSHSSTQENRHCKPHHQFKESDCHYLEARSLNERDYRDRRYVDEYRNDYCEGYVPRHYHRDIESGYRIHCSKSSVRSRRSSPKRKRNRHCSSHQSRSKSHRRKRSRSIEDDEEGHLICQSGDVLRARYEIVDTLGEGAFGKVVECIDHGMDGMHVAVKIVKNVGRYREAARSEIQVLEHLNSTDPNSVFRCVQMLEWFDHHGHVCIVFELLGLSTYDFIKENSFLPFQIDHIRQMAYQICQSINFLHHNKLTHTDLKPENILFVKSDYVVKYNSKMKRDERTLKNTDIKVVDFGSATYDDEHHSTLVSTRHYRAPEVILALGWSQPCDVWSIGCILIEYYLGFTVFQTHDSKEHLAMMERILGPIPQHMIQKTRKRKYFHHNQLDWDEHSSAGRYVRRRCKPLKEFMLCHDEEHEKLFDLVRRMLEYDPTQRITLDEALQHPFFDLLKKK
Lysosomal acid glucosylceramidase (Homo sapiens), sequence (P04062 whole entry, looked up): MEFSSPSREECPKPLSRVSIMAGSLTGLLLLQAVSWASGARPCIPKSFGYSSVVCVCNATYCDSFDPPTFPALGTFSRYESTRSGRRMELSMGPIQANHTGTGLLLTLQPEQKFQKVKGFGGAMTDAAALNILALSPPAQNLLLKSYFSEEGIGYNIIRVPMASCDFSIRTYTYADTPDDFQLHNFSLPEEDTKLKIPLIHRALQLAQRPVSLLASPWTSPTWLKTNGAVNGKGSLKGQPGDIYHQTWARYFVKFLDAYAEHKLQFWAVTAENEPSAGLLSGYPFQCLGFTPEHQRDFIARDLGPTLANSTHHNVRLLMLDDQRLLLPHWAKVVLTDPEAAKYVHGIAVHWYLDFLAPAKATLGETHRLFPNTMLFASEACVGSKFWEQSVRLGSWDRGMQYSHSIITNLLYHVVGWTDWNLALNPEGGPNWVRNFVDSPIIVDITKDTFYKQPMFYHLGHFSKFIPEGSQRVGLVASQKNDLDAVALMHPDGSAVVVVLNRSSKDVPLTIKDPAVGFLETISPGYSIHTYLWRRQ
Cytochrome P450 1A2 (Homo sapiens), sequence (P05177 whole entry, looked up): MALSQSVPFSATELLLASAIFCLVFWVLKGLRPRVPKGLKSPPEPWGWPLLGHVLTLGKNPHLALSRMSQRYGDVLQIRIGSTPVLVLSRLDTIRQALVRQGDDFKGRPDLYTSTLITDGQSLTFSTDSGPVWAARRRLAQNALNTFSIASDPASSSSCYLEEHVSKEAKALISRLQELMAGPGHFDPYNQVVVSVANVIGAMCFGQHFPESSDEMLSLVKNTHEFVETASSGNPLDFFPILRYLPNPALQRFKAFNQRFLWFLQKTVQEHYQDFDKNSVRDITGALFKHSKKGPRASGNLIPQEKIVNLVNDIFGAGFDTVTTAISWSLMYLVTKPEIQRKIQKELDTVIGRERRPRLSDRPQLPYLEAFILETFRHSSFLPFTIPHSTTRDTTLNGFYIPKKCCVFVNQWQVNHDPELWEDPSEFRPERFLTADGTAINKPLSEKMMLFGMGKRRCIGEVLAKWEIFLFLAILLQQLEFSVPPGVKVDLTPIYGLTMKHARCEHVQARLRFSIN
3',5'-cyclic-AMP phosphodiesterase 4B (Homo sapiens), sequence (Q07343 whole entry, looked up): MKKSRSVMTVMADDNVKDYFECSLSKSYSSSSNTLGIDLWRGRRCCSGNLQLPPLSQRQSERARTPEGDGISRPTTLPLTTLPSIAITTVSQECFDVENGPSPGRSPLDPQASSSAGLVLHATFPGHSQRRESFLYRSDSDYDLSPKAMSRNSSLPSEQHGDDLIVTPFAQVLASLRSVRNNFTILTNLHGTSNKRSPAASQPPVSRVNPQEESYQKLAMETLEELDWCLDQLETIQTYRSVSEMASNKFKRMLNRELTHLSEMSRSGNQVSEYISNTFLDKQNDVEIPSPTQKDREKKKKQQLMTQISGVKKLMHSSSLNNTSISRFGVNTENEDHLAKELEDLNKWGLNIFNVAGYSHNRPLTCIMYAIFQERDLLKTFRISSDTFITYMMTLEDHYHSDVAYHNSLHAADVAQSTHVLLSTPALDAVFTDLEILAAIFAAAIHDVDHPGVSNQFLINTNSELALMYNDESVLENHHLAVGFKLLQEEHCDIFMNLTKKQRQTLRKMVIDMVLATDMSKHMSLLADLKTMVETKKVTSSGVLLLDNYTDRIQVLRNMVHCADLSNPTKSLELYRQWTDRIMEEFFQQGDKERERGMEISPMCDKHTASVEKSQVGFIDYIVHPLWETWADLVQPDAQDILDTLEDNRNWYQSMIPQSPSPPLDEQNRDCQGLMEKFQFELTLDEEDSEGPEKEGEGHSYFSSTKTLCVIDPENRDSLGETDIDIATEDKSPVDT
Cytochrome P450 3A4 (Homo sapiens), sequence (P08684 whole entry, looked up): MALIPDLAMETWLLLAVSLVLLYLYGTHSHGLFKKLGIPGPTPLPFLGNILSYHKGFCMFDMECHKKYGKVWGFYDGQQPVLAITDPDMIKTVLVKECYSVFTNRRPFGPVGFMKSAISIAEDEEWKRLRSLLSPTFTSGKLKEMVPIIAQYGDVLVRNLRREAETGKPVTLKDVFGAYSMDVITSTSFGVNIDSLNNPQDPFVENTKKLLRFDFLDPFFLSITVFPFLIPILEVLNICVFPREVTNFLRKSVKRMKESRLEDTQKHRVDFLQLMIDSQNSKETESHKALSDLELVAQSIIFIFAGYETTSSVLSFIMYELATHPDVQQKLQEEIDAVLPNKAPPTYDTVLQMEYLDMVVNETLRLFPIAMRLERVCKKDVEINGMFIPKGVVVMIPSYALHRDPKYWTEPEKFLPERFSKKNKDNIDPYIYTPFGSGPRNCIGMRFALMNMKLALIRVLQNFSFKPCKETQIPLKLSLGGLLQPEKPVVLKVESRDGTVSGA
Cytochrome P450 2C19 (Homo sapiens), sequence (P33261 whole entry, looked up): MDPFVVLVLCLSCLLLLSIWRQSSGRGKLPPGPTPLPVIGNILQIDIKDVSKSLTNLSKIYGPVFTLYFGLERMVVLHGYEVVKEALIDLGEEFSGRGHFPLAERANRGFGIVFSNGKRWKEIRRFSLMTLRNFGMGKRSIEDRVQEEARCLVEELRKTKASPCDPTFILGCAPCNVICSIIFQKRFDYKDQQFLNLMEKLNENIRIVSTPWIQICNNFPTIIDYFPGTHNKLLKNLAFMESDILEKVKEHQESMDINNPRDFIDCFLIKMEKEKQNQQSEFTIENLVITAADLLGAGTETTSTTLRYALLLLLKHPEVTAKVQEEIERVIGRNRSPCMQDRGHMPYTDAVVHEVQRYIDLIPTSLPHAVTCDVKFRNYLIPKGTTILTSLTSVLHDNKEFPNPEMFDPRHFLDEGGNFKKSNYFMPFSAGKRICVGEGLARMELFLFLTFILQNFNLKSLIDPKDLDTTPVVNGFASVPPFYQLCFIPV

CN(Cc1ccco1)c1nc(-c2cccnc2)nc2ccccc12
inactive: Potency [1] > 11.4 µM | activity change, negative = inhibition [3] -25.8% | outcome [4] | Potency [5] > 46 µM | Potency [6] > 46 µM | Potency [7] | Potency [11]
active: Potency [2] 0.316 µM | Potency [8] 15.8 µM | Potency [9] 14.1 µM | Potency [10] 12.6 µM

COCCn1c(=O)c(CCc2ccccc2)nc2cnc(Oc3ccccc3)nc21
inactive: activity change, negative = inhibition [12] -27.4% | activity change, negative = inhibition [3] 7.7% | outcome [4] | Potency [5] > 9.22 µM | Potency [6] > 46 µM | Potency [13] | Potency [8] | Potency [9] | Potency [10] | Potency [11]

COc1cccc(Cn2c(=O)cnc3cnc(Nc4cccc(OC)c4)nc32)c1
active: Potency [2] 3.98 µM | Potency [14] 2 µM | Potency [15] 2 µM | Potency [17] 3.98 µM | Potency [8] 2.24 µM | Potency [9] 2.24 µM | Potency [10] 2 µM
inactive: Potency [1] > 11.4 µM | activity change, negative = inhibition [3] 15.4% | outcome [4] | Potency [5] > 9.22 µM | Potency [6] > 46 µM | Potency [7] | Potency [13] | outcome [16] | Potency [11]

COCCn1c(=O)c(-c2ccc(F)cc2)nc2cnc(Oc3ccccc3)nc21
inactive: activity change, negative = inhibition [3] 9.44% | outcome [4] | Potency [5] > 9.22 µM | Potency [6] > 46 µM | Potency [7] | outcome [16] | Potency [8] | Potency [9] | Potency [10] | Potency [11]
active: Potency [2] 0.794 µM

c1ccc2c(NCCN3CCOCC3)nc(-c3ccoc3)nc2c1
active: Potency [2] 5.01 µM
inactive: Potency [1] > 11.4 µM | activity change, negative = inhibition [12] 1.61% | activity change, negative = inhibition [3] -7.47% | outcome [4] | Potency [5] > 46 µM | Potency [6] > 46 µM | Potency [7] | outcome [16] | activation [18] -2.73% | Potency [8] | Potency [9] | Potency [11]

COc1ccccc1-c1nc(N2CCN(C)CC2)c2ccccc2n1
active: Potency [2] 12.6 µM
inactive: activity change, negative = inhibition [12] 9.75% | activity change, negative = inhibition [3] 4.89% | outcome [4] | Potency [5] > 46 µM | Potency [6] > 46 µM | Potency [7] | outcome [16] | Potency [8] | Potency [9] | Potency [10] | Potency [11]

COc1ccc2[nH]cc(CCNc3ncncc3-c3ccccc3OC)c2c1
inactive: Potency [1] > 11.4 µM | activity change, negative = inhibition [12] -16.8% | activity change, negative = inhibition [3] -9.5% | outcome [4] | Potency [5] > 46 µM | Potency [6] > 46 µM | Potency [7] | Potency [13] | outcome [16] | Potency [11]
active: Potency [2] 2.51 µM | Potency [14] 0.251 µM | Potency [15] 0.126 µM | Potency [19] 1.26 µM | Potency [17] 0.0794 µM | Potency [8] 8.91 µM | Potency [9] 25.1 µM
